GPR151 activ: activates the human receptor GPR151; Q8TDV0; PathHunter beta-arrestin GPR151 cells, luminescence; activation, % at 11.2 µM; 1% of 650,000 active; in the data active = activation above about 4.9%;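 note: 0% = median of compound wells and 100% = cells with positive control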
FBW7 act: human FBW7 E3 ligase activation, primary screen; Q969H0; AlphaScreen FBW7–phospho-cyclin E peptide binding, activator screen; normalized activity (activation), % at 26.1 µM; 0.13% of 650,000 active; AID 1259310; in the data active = normalized activity above about 1.9%;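 note: purified mutant Fbw7 with reduced substrate affinity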
TEAD-YAP inh: TEAD-YAP interaction inhibition | HEK-TIYL cells, TEAD-Gal4/YAP UAS-luciferase luminescence | inhibition, % at 9.12 µM | 1.4% of 640,000 active | AID 1259422; in the data active = inhibition above about 32%;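 note: 0% = median of test compound wells and 100% = reference inhibitor wells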
MITF inh: blocks human microphthalmia-associated transcription factor; O75030; AlphaScreen MITF homodimerization, bead proximity signal; inhibition, % at 2.6 µM; 0.91% of 650,000 active; AID 1259374; in the data active = inhibition above about 50%;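 note: 0% = vehicle wells with protein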
Target sequence (O75030 whole entry, looked up): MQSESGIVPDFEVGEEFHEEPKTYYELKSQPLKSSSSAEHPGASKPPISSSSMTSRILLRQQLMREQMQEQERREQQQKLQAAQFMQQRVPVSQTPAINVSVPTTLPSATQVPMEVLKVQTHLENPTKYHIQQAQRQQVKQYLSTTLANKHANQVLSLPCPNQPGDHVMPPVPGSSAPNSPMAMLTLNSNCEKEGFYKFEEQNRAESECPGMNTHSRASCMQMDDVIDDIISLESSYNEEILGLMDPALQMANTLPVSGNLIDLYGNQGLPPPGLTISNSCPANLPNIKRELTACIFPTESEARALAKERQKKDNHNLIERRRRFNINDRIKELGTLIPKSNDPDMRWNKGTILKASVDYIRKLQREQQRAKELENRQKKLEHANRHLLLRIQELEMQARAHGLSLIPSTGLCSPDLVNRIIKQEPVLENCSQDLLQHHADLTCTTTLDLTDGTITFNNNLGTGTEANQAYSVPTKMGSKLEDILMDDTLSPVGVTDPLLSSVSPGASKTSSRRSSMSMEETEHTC
MITF inh conf: confirmation of human MITF inhibitors; 16% of 4,700 active; AlphaScreen MITF homodimerization, biotin/His-MITF beads; AID 1259372; inhibition, % at 2.6 µM; shares compounds with MITF inh;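 active = inhibition above a cutoff derived from the DMSO control wells, cut at about 28% in these data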;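 note: 0% = MITF dimer wells with DMSO only; inhibitors lower the bead chemiluminescence by keeping MITF from dimerizing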
AlphaScreen DR: counter-screen: compounds optically interfering with AlphaScreen; shares compounds with MITF inh; IC50, µM; AlphaScreen optical interference counterscreen, cell-free; 6% of 480 active; call rule not given here
AS interf ctr: AlphaScreen optical interference, counter-screen | shares compounds with MITF inh | LysRS AlphaScreen counterscreen, signal interference, triplicate | inhibition, % at 2.6 µM | 7.6% of 4,700 active | AID 1259376;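 active = inhibition above a cutoff derived from the DMSO control wells, cut at about 30% in these data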
* hit, by the source's call; · = no result given. This is a sample that favours compounds with a hit; in the whole collection about 3.4% have one here.

SMILES	GPR151 activ	FBW7 act	TEAD-YAP inh	MITF inh	MITF inh conf	AS interf ctr	others
COc1ccc(NC(=O)N(C(C)C)C2CCN(C(C)=O)CC2)c(OC)c1	1.0	0.0	-4.2	4.4	·	·
Brc1ccc(-c2nnc3sc(CN4CCCCC4)cn23)cc1	1.4	0.5	-19.6	67.2*	-1.9	-3.0
COc1ccccc1CNS(=O)(=O)c1ccc(F)c(C(=O)Nc2ccc(Cl)cc2)c1	1.5	-0.2	6.9	0.9	·	·
COc1ccc(-n2c(CN3CCSCC3)n[nH]c2=S)cc1	1.0	0.0	16.2	71.3*	-6.3	10.4
COc1ccccc1CN1CCN(C(=O)c2ccccc2)CC1	-0.3	0.1	8.2	59.8*	6.4	6.8
COc1ccc(NC(=O)c2cc(-c3ccccc3F)no2)cc1OC	-0.8	0.0	6.2	6.8	·	·
O=C(Nc1ccc2c(c1)Nc1ccccc1CC2)c1ccccc1	-0.6	-0.1	-13.7	7.7	·	·
COc1cc(N2CCN(C(=O)c3ccc(OC)c(OC)c3)CC2)nc(C)n1	0.1	0.1	7.8	107.1*	-4.0	-7.8
O=C(c1cccc(Cl)c1)N1CCN(C2CCCC2)CC1	0.9	0.0	0.1	52.7*	-3.4	-1.6
O=C(Cc1ccc(Br)cc1)Nc1ccc(-c2cn3c(n2)SCC3)cc1	-0.5	0.2	-6.8	-3.4	·	·
COC(F)(C(=O)Nc1ccc(Br)c2cccnc12)C(F)(F)F (centres undefined)	0.8	-0.1	2.5	-4.2	·	·
COC(=O)c1c(NC(=S)Nc2cnccn2)sc2c1CCC(C)C2 (centres undefined)	1.6	-0.2	-2.2	1.4	·	·
Cc1ccc(NC(=O)CN2CCC(C(=O)NCc3ccccn3)CC2)cc1	-0.4	0.0	-2.5	3.9	·	·
CN(CCn1ccnc1)c1nc2nonc2nc1NCc1ccccc1	2.4	0.1	-0.1	5.8	·	·
COc1ccc2nc(C)cc(Nc3ccccc3OC)c2c1	-0.9	0.7	17.1	19.2	·	·
O=C(CN1CCN(C(=O)c2cnccn2)CC1)c1cccs1	-0.5	0.0	-2.0	52.8*	3.7	15.7
O=C(CNC1CCCC1)Nc1ccc(CN2CCCCC2)cc1	0.7	0.0	-6.2	64.7*	3.1	16.0
O=C(c1ccc([N+](=O)[O-])cc1)N1CCN(Cc2ccccn2)CC1	-0.2	0.0	3.0	64.0*	-10.1	-5.3
Cc1csc(SCc2cc(=O)c(OC(=O)c3cccc4ccccc34)co2)n1	-1.1	-0.1	0.0	-1.9	·	·
C[C@H]1NC(=O)[C@H]2CN(C(=O)NCc3ccccc3)CCN2C1=O	4.8	0.6	15.5	80.7*	64.7*	-4.8	AlphaScreen DR=>6.48
CCOC(=O)N1CCC(NC(=O)c2ccc(N3CC4CC(C3)c3cccc(=O)n3C4)c(NC(=O)c3ccc(C(C)(C)C)cc3)c2)CC1 (centres undefined)	-0.1	0.4	-13.2	0.7	·	·
Cc1ccc(NS(=O)(=O)Cc2ccccc2)cc1C	-0.7	-0.2	1.4	-8.7	·	·
COc1cc(CN2CCN(Cc3ccc(Cl)cc3)CC2)cc(OC)c1OC	1.5	-0.1	-1.5	78.0*	13.1	17.1
O=C1N[C@@H](Cc2cnc[nH]2)C(=O)N2CCN(C(=O)NC3CCCCC3)C[C@H]12	0.2	0.1	8.8	-8.1	·	·
CC(O)CN1C(=O)C(=O)/C(=C(\O)c2ccccc2)C1c1cccnc1 (centres undefined)	-1.4	-0.1	-5.3	8.4	·	·
SMILES	GPR151 activ	FBW7 act	TEAD-YAP inh	MITF inh	MITF inh conf	AS interf ctr	others
COCCNCCCCOc1ccc(OCc2ccccc2)cc1	-1.1	-0.2	-28.4	65.9*	11.4	14.6
Cc1ccc(NC(=O)COC(=O)c2cc[n+]([O-])cc2)cc1C	2.7	0.0	-18.4	76.6*	-5.2	-7.3
CCOc1ccc(-n2nc3ccc(NC(=O)COc4cc(C)c(Cl)c(C)c4)cc3n2)cc1	0.3	0.3	0.1	12.6	·	·
COc1ccc2cc3c(N)nn(C(=O)c4cccc(F)c4)c3nc2c1	-0.4	0.2	29.4	7.9	·	·
CCN(CC)S(=O)(=O)c1ccc(C(=O)Nc2c3c(nn2-c2ccc(C)cc2)CS(=O)(=O)C3)cc1	-0.8	-0.1	-3.7	0.0	·	·
COc1cccc(CN2CCN(Cc3cccc(C)c3)CC2)c1OC	0.9	-0.2	1.0	76.3*	2.2	7.3
Cc1cc(=O)n2nc(N(C)CC(=O)N3CCCCC3)sc2n1	-0.4	0.0	-12.9	-7.5	·	·
Cc1cc(OCCN(C)C)ccc1[N+](=O)[O-]	-1.3	-0.1	-3.6	39.8	·	·
c1ccc(COc2ccc(OCCCN3CCNCC3)cc2)cc1	1.0	-0.3	58.0*	62.4*	1.2	5.2
Cc1ccc(CC(=O)Nc2nnc(Cc3ccc(Cl)s3)o2)c(C)c1	1.1	-0.7	8.3	0.0	·	·
CCc1ccc2oc(-c3cccc(NC(=O)COc4ccccc4C)c3)nc2c1	0.7	-0.1	-50.0	0.7	·	·
CC1CCN(CC(=O)N(C)C2(c3ccccc3Cl)CCCCC2=O)CC1 (centres undefined)	1.6	-0.5	-9.5	90.0*	-17.8	6.4
Cc1[nH]n(C(N)=S)c(=O)c1C(c1ccc(Cl)cc1)C(C#N)C#N (centres undefined)	0.1	-0.5	0.7	27.1	·	·
CCCCCCNC(=O)C(=O)Nc1cccc(C(F)(F)F)c1	-0.6	0.0	0.9	-16.6	·	·
COc1cccc(CN2CCC(C(=O)N3CCN(c4ccccc4F)CC3)CC2)c1OC	-1.1	0.0	0.8	52.1*	7.5	11.0
Cc1cc(Br)ccc1OCCn1cncn1	1.6	0.0	3.0	68.1*	9.4	11.9
COc1ccc(Br)cc1CN1CCCC(C(=O)N2CCCCC2)C1 (centres undefined)	0.4	-0.1	6.3	84.1*	8.6	18.9
COc1ccccc1N1CCN(Cc2ccc(OC)c(OC)c2OC)CC1	0.2	-0.1	3.7	27.6	·	·
CNS(=O)(=O)c1ccc(OC)c2ccccc12	0.6	0.0	-2.1	0.0	·	·
COc1ccc(CN2CCN(CC3CC=CCC3)CC2)cc1OC (centres undefined)	1.2	0.0	17.0	60.9*	5.0	4.1
CCCCn1c(SCc2ccc([N+](=O)[O-])cc2)nc2ccsc2c1=O	2.2	-0.1	4.5	85.9*	-2.4	0.7
NC(=O)c1cncc(-c2cccs2)c1	0.6	0.0	0.8	69.6*	65.2*	13.1	AlphaScreen DR=>6.5
COc1ccc(C[C@@H]2NC(=O)[C@H]3CN(C(=O)Oc4ccc(F)cc4)CCN3C2=O)cc1	-0.2	0.2	10.3	-10.1	·	·
O=[N+]([O-])c1ccc(OCCCCn2cncn2)cc1	-0.9	-0.6	6.1	41.2	·	·
CCOc1ccc(NC(=O)CN2C(=O)C(C)SC(C)C2=O)cc1 (centres undefined)	2.9	-0.1	1.4	3.8	·	·
CC1CC(C)CN(C2CCN(Cc3ccccc3[N+](=O)[O-])CC2)C1 (centres undefined)	-0.8	-0.2	-4.6	57.6*	-0.3	2.7
CCOC(=O)Cc1nnc(C2CC(=O)N(c3ccc(C)cc3)C2)o1 (centres undefined)	-1.2	0.5	-12.1	7.7	·	·
COC(=O)c1ccc(CN2CCN(Cc3ccc4c(c3)OCO4)CC2)cc1	0.3	0.0	2.2	55.9*	5.0	1.0
